Binding signal data for eight sequences are collected here from publication PMC7862700, “An all-to-all approach to the identification of sequence-specific readers for epigenetic DNA modifications on cytosine”.

What all share (assay): DAPPL (digital affinity profiling via proximity ligation, sequencing); 10 mM Tris-HCl pH 7.5, 50 mM NaCl, 1 mM DTT, 4% glycerol, room temperature, 30 min; GST-TFs on glutathione beads, 16-mer random dsDNA library, 0.1% formaldehyde crosslink after washing; high values mean tight binding
Common to all, as to settings: protein: recombinant; tags: N-terminal GST; dsDNA, one strand shown

One assay deals with T1, FLI1 (Homo sapiens, UniProt Q01543 1-452).
T1 sequence: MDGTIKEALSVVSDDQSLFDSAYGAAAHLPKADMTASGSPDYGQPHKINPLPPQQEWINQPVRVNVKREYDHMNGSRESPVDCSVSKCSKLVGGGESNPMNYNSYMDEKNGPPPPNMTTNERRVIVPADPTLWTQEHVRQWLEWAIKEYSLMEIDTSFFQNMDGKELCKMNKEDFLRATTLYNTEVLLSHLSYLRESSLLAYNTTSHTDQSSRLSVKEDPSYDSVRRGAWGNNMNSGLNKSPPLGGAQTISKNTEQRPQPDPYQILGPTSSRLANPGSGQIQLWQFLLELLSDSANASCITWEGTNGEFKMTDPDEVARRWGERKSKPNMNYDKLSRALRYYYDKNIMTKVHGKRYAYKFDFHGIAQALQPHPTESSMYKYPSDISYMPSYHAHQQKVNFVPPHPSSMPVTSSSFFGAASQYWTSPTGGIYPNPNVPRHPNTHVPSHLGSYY
A digest of the protocol: (§1)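 Yeast served to express human transcription factors as GST fusions, which were then captured on glutathione beads and labelled with DNA barcodes. Pooled with a tag-only sample, they were incubated with 200 nmole of a 16-mer random double-stranded DNA library for 30 min at room temperature in Tris/NaCl/DTT/glycerol buffer, washed, crosslinked with 0.1% formaldehyde, ligated by proximity, amplified by PCR and sequenced. Dividing each hexamer's read frequency for a factor by its frequency for the tag-only sample gives the binding signal.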

A further assay addresses T2, ELK1 (Homo sapiens, UniProt P19419 1-428).
T2 sequence: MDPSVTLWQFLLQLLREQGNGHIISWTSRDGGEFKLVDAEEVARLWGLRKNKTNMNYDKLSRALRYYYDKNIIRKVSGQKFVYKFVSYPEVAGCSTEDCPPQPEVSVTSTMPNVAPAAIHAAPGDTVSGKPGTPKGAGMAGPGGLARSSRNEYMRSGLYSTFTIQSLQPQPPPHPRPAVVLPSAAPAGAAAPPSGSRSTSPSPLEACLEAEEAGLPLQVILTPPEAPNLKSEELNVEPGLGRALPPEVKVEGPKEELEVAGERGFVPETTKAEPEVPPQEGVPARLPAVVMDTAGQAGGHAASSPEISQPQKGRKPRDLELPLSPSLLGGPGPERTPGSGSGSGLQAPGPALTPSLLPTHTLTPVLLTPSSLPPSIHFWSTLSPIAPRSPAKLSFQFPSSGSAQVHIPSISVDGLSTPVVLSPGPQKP
The gist of the method:
as §1

The target in another assay is T3, GABPA (Homo sapiens, UniProt Q06546 1-454).
T3 sequence: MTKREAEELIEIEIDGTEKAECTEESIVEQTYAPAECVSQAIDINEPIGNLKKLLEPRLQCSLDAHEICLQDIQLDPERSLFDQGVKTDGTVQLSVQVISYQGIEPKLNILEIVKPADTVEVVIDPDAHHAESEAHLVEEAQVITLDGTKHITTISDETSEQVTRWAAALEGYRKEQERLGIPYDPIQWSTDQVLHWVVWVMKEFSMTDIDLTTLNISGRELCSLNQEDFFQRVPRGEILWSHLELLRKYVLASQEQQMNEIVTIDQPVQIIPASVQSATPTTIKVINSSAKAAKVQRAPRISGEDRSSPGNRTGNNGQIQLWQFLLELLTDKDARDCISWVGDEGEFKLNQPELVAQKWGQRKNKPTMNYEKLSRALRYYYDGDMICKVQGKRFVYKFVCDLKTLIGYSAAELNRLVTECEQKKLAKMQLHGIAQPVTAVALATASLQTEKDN
The gist of the method: as §1

For another assay, the target named is T4, ERG (Homo sapiens, UniProt P11308 1-479).
T4 sequence: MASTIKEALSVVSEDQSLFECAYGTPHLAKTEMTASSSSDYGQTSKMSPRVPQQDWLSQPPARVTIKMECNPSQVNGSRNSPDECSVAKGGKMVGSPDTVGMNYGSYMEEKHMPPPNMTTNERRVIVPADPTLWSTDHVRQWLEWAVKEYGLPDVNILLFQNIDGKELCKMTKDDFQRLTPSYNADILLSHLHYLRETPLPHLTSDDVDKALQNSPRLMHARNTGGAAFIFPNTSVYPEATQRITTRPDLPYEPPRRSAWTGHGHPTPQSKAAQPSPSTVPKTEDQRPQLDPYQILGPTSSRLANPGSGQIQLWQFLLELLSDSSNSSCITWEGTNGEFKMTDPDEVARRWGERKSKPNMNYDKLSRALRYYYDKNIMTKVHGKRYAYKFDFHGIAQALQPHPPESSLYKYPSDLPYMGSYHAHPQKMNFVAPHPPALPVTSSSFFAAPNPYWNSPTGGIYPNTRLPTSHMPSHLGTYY
A digest of the protocol: as §1

The target of the next assay is ELF1 (Homo sapiens, UniProt P32519 1-619). The gist of the method:
as §1

For a further assay, the target named is T5, EHF (Homo sapiens, UniProt Q9NZC4 1-300).
T5 sequence: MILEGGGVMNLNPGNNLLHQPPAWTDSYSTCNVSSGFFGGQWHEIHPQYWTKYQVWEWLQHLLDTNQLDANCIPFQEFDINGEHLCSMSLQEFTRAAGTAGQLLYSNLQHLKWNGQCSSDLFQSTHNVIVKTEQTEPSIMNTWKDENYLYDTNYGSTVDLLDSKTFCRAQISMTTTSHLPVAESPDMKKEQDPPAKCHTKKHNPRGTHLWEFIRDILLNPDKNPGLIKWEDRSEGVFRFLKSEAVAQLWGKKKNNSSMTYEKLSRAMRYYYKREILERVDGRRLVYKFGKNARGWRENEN
The gist of the method: as §1

In the next assay the target is SPI1 (Homo sapiens, UniProt P17947 1-270). A digest of the protocol:
as §1

A further assay concerns the target SPIB (Homo sapiens, UniProt Q01892 1-262). The gist of the method:
as §1

The next assay concerns the target T6, ELK3 (Homo sapiens, UniProt P41970 1-407).
T6 sequence: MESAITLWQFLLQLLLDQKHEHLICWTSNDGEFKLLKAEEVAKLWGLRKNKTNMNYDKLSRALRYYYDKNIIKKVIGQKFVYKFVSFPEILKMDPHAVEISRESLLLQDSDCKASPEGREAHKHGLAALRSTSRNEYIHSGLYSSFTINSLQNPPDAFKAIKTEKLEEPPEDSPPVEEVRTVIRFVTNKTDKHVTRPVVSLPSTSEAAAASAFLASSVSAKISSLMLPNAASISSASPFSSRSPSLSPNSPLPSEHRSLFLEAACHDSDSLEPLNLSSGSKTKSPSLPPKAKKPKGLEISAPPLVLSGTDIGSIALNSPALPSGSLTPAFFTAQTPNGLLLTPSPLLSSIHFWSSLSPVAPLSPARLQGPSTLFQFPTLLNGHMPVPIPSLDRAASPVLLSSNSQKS
A digest of the protocol:
as §1

SPIB, sequence (Q01892 whole entry): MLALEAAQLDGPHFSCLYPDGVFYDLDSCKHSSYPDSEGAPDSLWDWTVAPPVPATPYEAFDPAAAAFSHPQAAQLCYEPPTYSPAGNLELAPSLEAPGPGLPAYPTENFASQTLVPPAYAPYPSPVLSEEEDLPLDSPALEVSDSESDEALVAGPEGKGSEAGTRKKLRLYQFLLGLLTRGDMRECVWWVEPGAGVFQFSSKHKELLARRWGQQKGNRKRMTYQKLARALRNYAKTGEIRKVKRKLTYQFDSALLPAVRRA
ELF1, sequence (P32519 whole entry): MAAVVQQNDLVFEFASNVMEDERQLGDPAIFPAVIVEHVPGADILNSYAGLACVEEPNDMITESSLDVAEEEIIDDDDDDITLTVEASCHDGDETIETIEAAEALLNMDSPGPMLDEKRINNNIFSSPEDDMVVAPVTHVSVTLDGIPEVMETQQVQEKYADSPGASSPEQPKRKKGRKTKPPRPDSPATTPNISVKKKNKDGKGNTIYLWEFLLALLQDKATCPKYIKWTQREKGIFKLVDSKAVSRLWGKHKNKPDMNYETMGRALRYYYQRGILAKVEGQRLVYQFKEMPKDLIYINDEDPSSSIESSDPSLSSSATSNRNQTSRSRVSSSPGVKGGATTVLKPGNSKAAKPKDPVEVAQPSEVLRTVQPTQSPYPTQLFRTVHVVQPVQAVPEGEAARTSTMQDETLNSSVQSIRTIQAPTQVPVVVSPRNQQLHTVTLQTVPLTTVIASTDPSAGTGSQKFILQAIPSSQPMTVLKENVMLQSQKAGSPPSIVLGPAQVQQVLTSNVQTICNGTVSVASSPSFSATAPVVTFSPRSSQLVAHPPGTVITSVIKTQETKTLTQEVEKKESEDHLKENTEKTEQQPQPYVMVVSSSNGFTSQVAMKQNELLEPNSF

Regarding TCACTC, the binding signal with FLI1 is 1.16 fold enrichment (6-mer frequency, TF over GST control); with ELK1, 1.19 fold enrichment (6-mer frequency, TF over GST control); with GABPA, 1.28 fold enrichment (6-mer frequency, TF over GST control); with ERG it was 1.18 fold enrichment (6-mer frequency, TF over GST control); with ELF1, 1.34 fold enrichment (6-mer frequency, TF over GST control); in the assay with EHF, 1.27 fold enrichment (6-mer frequency, TF over GST control). Further, the binding signal in the assay with SPI1 was 1.21 fold enrichment (6-mer frequency, TF over GST control); in the assay with SPIB, 1.26 fold enrichment (6-mer frequency, TF over GST control); with ELK3, 1.18 fold enrichment (6-mer frequency, TF over GST control).

Take TGCTGG: the binding signal with FLI1 was 1.08 fold enrichment (6-mer frequency, TF over GST control); with ELK1, 1.09 fold enrichment (6-mer frequency, TF over GST control); in the assay with GABPA it was 1.08 fold enrichment (6-mer frequency, TF over GST control); in the assay with ERG, 1.01 fold enrichment (6-mer frequency, TF over GST control); with ELF1, 1.11 fold enrichment (6-mer frequency, TF over GST control); with EHF, 1.11 fold enrichment (6-mer frequency, TF over GST control). In addition, the binding signal was 1.19 fold enrichment (6-mer frequency, TF over GST control) in the assay with SPI1; 1.1 fold enrichment (6-mer frequency, TF over GST control) in the assay with SPIB; 1.14 fold enrichment (6-mer frequency, TF over GST control) in the assay with ELK3.

For the sequence TTACCA, the binding signal in the assay with FLI1 is 1.12 fold enrichment (6-mer frequency, TF over GST control); in the assay with ELK1, 1.06 fold enrichment (6-mer frequency, TF over GST control); with GABPA it was 1.04 fold enrichment (6-mer frequency, TF over GST control); with ERG, 1.11 fold enrichment (6-mer frequency, TF over GST control); with ELF1, 1.13 fold enrichment (6-mer frequency, TF over GST control); with EHF, 1.03 fold enrichment (6-mer frequency, TF over GST control). Moreover, the binding signal was 1.11 fold enrichment (6-mer frequency, TF over GST control) in the assay with SPI1; 1.12 fold enrichment (6-mer frequency, TF over GST control) in the assay with SPIB; 1.14 fold enrichment (6-mer frequency, TF over GST control) with ELK3.

For AAATAC, the binding signal was 1.3 fold enrichment (6-mer frequency, TF over GST control) with FLI1; 1.27 fold enrichment (6-mer frequency, TF over GST control) with ELK1; 1.43 fold enrichment (6-mer frequency, TF over GST control) with GABPA; 1.43 fold enrichment (6-mer frequency, TF over GST control) with ERG; 1.36 fold enrichment (6-mer frequency, TF over GST control) with ELF1; 1.39 fold enrichment (6-mer frequency, TF over GST control) with EHF. Besides, the binding signal in the assay with SPI1 was 1.41 fold enrichment (6-mer frequency, TF over GST control); with SPIB it was 1.36 fold enrichment (6-mer frequency, TF over GST control); in the assay with ELK3 it was 1.37 fold enrichment (6-mer frequency, TF over GST control).

On to CTTCCC, for which the binding signal in the assay with FLI1 was 2.11 fold enrichment (6-mer frequency, TF over GST control); with ELK1 it was 2.06 fold enrichment (6-mer frequency, TF over GST control); with GABPA, 2.07 fold enrichment (6-mer frequency, TF over GST control); with ERG, 2.19 fold enrichment (6-mer frequency, TF over GST control); with ELF1, 2.29 fold enrichment (6-mer frequency, TF over GST control); with EHF, 2.4 fold enrichment (6-mer frequency, TF over GST control). For the same sequence, the binding signal with SPI1 is 3.35 fold enrichment (6-mer frequency, TF over GST control); with SPIB, 2.45 fold enrichment (6-mer frequency, TF over GST control); with ELK3 it was 2.08 fold enrichment (6-mer frequency, TF over GST control).

With CTTCGA, the binding signal was 1.4 fold enrichment (6-mer frequency, TF over GST control) with FLI1; 1.33 fold enrichment (6-mer frequency, TF over GST control) with ELK1; 1.25 fold enrichment (6-mer frequency, TF over GST control) with GABPA; 1.49 fold enrichment (6-mer frequency, TF over GST control) with ERG; 1.41 fold enrichment (6-mer frequency, TF over GST control) in the assay with ELF1; 1.19 fold enrichment (6-mer frequency, TF over GST control) in the assay with EHF. The binding signal in the assay with SPI1 is 1.3 fold enrichment (6-mer frequency, TF over GST control); with SPIB, 1.31 fold enrichment (6-mer frequency, TF over GST control); in the assay with ELK3 it was 1.57 fold enrichment (6-mer frequency, TF over GST control).

Regarding ACTTAT, the binding signal was 1.4 fold enrichment (6-mer frequency, TF over GST control) in the assay with FLI1; 1.4 fold enrichment (6-mer frequency, TF over GST control) in the assay with ELK1; 1.47 fold enrichment (6-mer frequency, TF over GST control) with GABPA; 1.37 fold enrichment (6-mer frequency, TF over GST control) with ERG; 1.46 fold enrichment (6-mer frequency, TF over GST control) with ELF1; 1.41 fold enrichment (6-mer frequency, TF over GST control) with EHF. Moreover, the binding signal with SPI1 was 1.39 fold enrichment (6-mer frequency, TF over GST control); with SPIB, 1.38 fold enrichment (6-mer frequency, TF over GST control); with ELK3, 1.5 fold enrichment (6-mer frequency, TF over GST control).

On to TTCCGA, for which the binding signal was 1.64 fold enrichment (6-mer frequency, TF over GST control) with FLI1; 1.62 fold enrichment (6-mer frequency, TF over GST control) with ELK1; 1.43 fold enrichment (6-mer frequency, TF over GST control) in the assay with GABPA; 1.66 fold enrichment (6-mer frequency, TF over GST control) in the assay with ERG; 1.44 fold enrichment (6-mer frequency, TF over GST control) in the assay with ELF1; 1.71 fold enrichment (6-mer frequency, TF over GST control) in the assay with EHF. In addition, the binding signal is 1.62 fold enrichment (6-mer frequency, TF over GST control) with SPI1; 1.44 fold enrichment (6-mer frequency, TF over GST control) in the assay with SPIB; 1.68 fold enrichment (6-mer frequency, TF over GST control) in the assay with ELK3.
